In PubChem BioAssay (NCATS):
Several values for one entry are separate records, joined by “and”; a condition that tells them apart may be missing. Equal entries are not always repeated. Results filed as inconclusive are left out. Activity calls are given as the source filed them. Unless noted, calls come from the whole dose curve; as a rule, active = well fitted curve in the direction sought with a large enough effect; inconclusive = small, poorly fitted or top-dose-only effect, or another doubt; inactive = no such curve, though single readings can be large; an effect the other way counts as inactive or inconclusive.

Assays:
[1] = target: Retinoic acid receptor RXR-alpha (Homo sapiens) (UniProt P19793); assay: qHTS assay for small molecule antagonists of retinoid X receptor alpha signaling (AID 588546; active = well fitted inhibition curve with a large enough effect in the signal ratio, with a control signal flat, not every such curve was filed as active; the % refers to the signal ratio;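 note: cells stimulated with 9-cis-retinoic acid as agonist; % is set by controls: 0 for no effect and ±100 for the full control effect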); details: HEK293T RXRa-UAS-bla, beta-lactamase ratio, antagonist mode
Chain of Retinoic acid receptor RXR-alpha (Homo sapiens) (P19793 whole entry, looked up): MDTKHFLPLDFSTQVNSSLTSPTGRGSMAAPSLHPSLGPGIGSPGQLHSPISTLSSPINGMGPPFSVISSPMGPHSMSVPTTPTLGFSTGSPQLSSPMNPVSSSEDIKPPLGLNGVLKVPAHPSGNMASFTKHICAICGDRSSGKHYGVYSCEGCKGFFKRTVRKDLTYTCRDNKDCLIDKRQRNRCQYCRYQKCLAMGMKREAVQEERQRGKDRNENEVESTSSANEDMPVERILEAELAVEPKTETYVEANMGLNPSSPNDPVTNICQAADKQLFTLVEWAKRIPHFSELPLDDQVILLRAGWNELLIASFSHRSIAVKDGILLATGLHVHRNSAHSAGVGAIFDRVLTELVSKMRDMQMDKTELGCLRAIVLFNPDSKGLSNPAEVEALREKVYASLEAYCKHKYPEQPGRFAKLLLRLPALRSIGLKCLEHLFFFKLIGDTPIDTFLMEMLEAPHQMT
Summary of the method: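 Beta-lactamase reporter inhibition, read as CCF4 fluorescence ratio (ex 405, em 460/530 nm) after 2 h at RT. HEK293T UAS-bla cells, 2500/well, were stimulated with 9-cis-RA at 500 or 100 nM final alongside test compound for 18 h at 37 C.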

[2] = target: Thyroid hormone receptor beta (Homo sapiens) (UniProt P10828); assay: qHTS assay for small molecule antagonists of thyroid hormone receptor beta signaling (AID 588547; active = well fitted inhibition curve with a large enough effect in the signal ratio, with a control signal flat, not every such curve was filed as active; the % refers to the signal ratio;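 note: cells stimulated with 0.4 nM T3 agonist during compound exposure; % is set by controls: 0 for no effect and ±100 for the full control effect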); details: TR-UAS-bla HEK293, beta-lactamase ratio, antagonist mode, 18 h
Chain of Thyroid hormone receptor beta (Homo sapiens) (P10828 whole entry, looked up): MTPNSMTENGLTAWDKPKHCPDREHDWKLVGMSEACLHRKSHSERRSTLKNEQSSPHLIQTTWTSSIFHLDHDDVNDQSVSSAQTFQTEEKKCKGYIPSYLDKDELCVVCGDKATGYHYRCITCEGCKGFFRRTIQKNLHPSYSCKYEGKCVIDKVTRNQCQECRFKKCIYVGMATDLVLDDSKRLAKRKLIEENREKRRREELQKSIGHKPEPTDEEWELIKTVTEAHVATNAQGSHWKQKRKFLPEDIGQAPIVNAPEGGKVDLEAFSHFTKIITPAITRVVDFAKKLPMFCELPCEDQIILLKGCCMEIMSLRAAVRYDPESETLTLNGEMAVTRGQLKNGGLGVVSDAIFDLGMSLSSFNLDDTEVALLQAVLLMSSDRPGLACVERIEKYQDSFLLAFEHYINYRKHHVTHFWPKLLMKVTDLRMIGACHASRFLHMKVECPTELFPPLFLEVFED
Summary of the method: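 Inhibition of T3-driven (0.4nM final) beta-lactamase reporter activity was measured over 0.59 nM to 92 uM compound after 18 h at 37 C. The cells were GripTite HEK293 TR-UAS-bla in charcoal/dextran-stripped serum, with CCF4 ratio read-out and IC50 from Hill fits.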

[3] = target: Voltage-gated inwardly rectifying potassium channel KCNH2 (Homo sapiens) (UniProt Q12809); assay: qHTS Assay for Small Molecule Inhibitors of the Human hERG Channel Activity (AID 588834);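 note: top concentration of the series differs between compounds; % is set by controls: 0 for no effect and ±100 for the full control effect; lower thallium flux fluorescence means stronger hERG block; nearly all actives have a fitted effect of over 50% in size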
Chain of Voltage-gated inwardly rectifying potassium channel KCNH2 (Homo sapiens) (Q12809 whole entry, looked up): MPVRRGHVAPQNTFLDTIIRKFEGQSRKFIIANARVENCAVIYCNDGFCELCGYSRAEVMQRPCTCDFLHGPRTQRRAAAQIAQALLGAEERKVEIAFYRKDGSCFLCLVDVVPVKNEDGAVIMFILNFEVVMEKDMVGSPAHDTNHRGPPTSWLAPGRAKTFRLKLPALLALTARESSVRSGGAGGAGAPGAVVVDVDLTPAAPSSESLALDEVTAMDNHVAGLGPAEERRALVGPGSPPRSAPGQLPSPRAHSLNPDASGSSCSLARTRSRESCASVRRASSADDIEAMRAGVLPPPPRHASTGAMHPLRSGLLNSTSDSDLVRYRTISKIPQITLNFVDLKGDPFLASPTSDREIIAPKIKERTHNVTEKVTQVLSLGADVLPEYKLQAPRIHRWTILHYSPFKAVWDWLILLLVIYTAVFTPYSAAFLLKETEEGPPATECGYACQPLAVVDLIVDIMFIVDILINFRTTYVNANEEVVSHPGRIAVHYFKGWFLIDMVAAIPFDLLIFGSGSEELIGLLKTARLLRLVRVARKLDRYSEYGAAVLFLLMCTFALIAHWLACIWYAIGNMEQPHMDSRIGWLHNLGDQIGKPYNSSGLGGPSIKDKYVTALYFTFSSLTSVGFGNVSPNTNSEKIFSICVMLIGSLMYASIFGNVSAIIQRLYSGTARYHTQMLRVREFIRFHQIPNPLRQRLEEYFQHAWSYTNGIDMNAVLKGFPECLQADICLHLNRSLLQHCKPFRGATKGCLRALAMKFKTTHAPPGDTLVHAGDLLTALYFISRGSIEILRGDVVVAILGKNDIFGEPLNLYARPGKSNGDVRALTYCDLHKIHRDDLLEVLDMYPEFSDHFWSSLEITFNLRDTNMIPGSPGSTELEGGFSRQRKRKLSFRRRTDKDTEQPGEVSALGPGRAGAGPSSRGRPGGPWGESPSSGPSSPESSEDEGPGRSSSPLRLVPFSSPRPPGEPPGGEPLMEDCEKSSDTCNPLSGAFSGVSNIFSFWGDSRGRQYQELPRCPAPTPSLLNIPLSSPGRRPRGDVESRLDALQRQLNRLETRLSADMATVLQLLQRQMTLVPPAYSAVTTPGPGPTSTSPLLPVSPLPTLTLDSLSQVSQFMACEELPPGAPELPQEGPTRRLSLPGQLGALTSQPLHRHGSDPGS
Summary of the method: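 hERG block measured as reduced thallium-dye (FluxOR) fluorescence after stimulation buffer addition, read over 2 min. Cells were hERG-BacMam-transduced U2OS exposed to compound ~10 min […]; concentration-response fitted with Hill equation for AC50.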

[4] = target: Luciferin 4-monooxygenase (Photinus pyralis) (UniProt P08659); assay: Biochemical firefly luciferase enzyme assay for NPC (AID 624030);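 note: purified P. pyralis luciferase at 10 nM with luciferin and ATP substrate; 0% = DMSO and -100% = full luciferase inhibition by PTC124 control; nearly all actives have a fitted effect of over 70% in size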
Chain of Luciferin 4-monooxygenase (Photinus pyralis) (P08659 whole entry, looked up): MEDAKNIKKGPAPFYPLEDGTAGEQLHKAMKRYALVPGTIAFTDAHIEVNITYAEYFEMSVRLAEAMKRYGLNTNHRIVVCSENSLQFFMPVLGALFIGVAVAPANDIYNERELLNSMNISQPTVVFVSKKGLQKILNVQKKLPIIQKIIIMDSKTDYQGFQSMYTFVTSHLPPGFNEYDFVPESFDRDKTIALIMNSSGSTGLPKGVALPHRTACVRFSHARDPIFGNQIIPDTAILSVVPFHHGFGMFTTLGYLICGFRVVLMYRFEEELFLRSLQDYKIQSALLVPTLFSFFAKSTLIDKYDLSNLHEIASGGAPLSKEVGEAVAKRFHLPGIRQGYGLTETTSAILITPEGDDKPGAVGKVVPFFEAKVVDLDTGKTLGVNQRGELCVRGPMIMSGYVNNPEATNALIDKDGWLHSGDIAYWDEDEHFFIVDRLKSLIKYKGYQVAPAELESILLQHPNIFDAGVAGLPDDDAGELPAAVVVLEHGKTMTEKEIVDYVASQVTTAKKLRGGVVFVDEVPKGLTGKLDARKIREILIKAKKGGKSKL
Summary of the method: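 Direct inhibition of firefly luciferase enzyme (10 nM final, 50 mM Tris Acetate) assessed by luminescence within 5 minutes. Percent activity scaled between DMSO and PTC124 positive control, with concentration-effect curves classified by fit quality and response.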

[5] = qHTS assay for small molecule activators of the p53 signaling pathway (AID 651743; active = well fitted activation curve with a large enough effect in the signal ratio, not every such curve was filed as active; the % refers to the signal ratio; note: % of control where 0% means no effect); details: HCT-116 p53RE-bla, beta-lactamase FRET ratio, 16 h; activation: active compounds read high
Summary of the method: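 A beta-lactamase reporter under p53 response element control, stably carried by HCT-116 cells, reported pathway activation. Test compounds were applied for 16 hours at 37 C, and fluorescence was measured 2 hours after adding the B/G FRET substrate.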

[6] = qHTS assay for small molecule disruptors of the mitochondrial membrane potential - 1 hr assay (AID 651754; calls by dose curve; note: % is set by controls: 0 for no effect and ±100 for the full control effect; nearly all actives have a fitted effect of over 35% in size)
Summary of the method: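 In this qHTS format, a 1 hr compound treatment of HepG2 cells precedes Mito-MPS staining, and membrane potential is judged from aggregate (red) against monomer (green) fluorescence intensity.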

[7] = qHTS assay for small molecule disruptors of the mitochondrial membrane potential - 5 hr assay (AID 651755; calls by dose curve; note: % is set by controls: 0 for no effect and ±100 for the full control effect; nearly all actives have a fitted effect of over 40% in size)
Summary of the method: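 Membrane-potential dye readout: red aggregate (540 ex/590 em) versus green monomer (490 ex/535 em) fluorescence after 30 min dye loading, following 5 hr compound exposure at 37C of overnight-plated HepG2 cells.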

[8] = target: Tumor necrosis factor (Homo sapiens) (UniProt P01375); assay: qHTS assay to identify small molecules that stimulate Tumor Necrosis Factor-alpha (TNF-alpha) secretion (AID 651757; active = well fitted curve in the direction sought with a large enough effect in the signal ratio; the % refers to the signal ratio; note: 0% is about no effect)
Chain of Tumor necrosis factor (Homo sapiens) (P01375 whole entry, looked up): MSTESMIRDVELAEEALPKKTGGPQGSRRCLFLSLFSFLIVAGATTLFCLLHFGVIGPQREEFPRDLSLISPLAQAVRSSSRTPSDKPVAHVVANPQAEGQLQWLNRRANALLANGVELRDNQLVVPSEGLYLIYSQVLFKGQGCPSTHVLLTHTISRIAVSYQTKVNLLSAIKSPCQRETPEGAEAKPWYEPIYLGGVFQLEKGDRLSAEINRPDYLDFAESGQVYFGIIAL
Summary of the method: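 Using 3000 THP-1 cells per well, compounds and controls were applied for 17 hrs at 37 C. Detection followed with two labeled anti-TNF-alpha antibodies (cryptate donor, XL665 acceptor) for 3 hr at room temperature, measured by TR-FRET.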

[9] = target: Peroxisome proliferator-activated receptor alpha (Homo sapiens) (UniProt Q07869); assay: qHTS assay for small molecule agonists of the peroxisome proliferator-activated receptor alpha (PPARalpha) signaling pathway (AID 651778); details: PathHunter PPARalpha complementation, chemiluminescence, 6 h; active compounds read high; note: % of control where 0% means no effect
Chain of Peroxisome proliferator-activated receptor alpha (Homo sapiens) (Q07869 whole entry, looked up): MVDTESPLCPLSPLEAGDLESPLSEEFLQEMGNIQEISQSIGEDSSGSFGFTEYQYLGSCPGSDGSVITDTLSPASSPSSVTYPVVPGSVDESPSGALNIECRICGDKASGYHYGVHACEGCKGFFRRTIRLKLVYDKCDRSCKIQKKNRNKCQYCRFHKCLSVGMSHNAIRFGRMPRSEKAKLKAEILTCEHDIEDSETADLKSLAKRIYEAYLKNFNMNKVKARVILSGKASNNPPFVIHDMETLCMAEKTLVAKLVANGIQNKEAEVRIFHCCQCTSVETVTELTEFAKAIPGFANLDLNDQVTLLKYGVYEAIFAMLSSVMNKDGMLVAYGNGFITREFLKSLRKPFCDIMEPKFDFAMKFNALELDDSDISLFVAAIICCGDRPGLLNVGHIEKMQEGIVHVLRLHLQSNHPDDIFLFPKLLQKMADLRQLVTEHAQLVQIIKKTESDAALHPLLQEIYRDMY
Summary of the method: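 Chemiluminescence from complemented enzyme reported PPARalpha activation in cells after 6 hr of compound treatment at 37 C. The detection reagent was incubated for 60 min at room temperature, and compounds were scored as agonists.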

[10] = target: Nuclear receptor ROR-gamma (Homo sapiens) (UniProt P51449); assay: qHTS assay for small molecule antagonists of the retinoid-related orphan receptor gamma (ROR-gamma) signaling pathway (AID 651802);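 note: CHO cells with doxycycline-induced ROR-gamma expression; luciferase reporter luminescence driven by ROR response element; % is set by controls: 0 for no effect and ±100 for the full control effect; nearly all actives have a fitted effect of over 60% in size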
Chain of Nuclear receptor ROR-gamma (Homo sapiens) (P51449 whole entry, looked up): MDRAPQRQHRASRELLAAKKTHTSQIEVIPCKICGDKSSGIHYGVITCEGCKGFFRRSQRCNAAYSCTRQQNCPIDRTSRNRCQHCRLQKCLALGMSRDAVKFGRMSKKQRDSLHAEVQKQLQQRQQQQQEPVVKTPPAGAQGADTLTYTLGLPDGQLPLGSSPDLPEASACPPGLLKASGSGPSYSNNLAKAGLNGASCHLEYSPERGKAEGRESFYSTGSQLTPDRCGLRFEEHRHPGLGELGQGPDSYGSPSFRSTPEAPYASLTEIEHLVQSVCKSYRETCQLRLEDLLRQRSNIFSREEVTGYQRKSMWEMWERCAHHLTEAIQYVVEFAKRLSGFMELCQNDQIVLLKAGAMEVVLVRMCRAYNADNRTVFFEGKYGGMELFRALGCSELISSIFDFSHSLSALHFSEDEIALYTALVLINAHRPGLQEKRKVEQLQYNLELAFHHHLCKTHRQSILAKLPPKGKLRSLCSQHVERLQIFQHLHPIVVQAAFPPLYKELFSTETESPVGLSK
Summary of the method: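 Doxycycline-induced reporter activity in engineered CHO cells (TET-inducible ROR, RORE-LUC) was measured by luminescence after 16hr compound exposure at 37C.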

[11] = qHTS assay for small molecule agonists of the antioxidant response element (ARE) signaling pathway measured by Nrf2-dependant transcriptional activity (AID 720636; active = well fitted curve in the direction sought with a large enough effect in the repeat runs; an effect the other way counts as inactive or inconclusive; note: % of control where 0% means no effect)
Summary of the method: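 Quantitative HTS format in HepG2 cells stably expressing an ARE-luciferase reporter; 16 hr compound treatment at 37 C, luciferase signal detected with ONE-Glo.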

[12] = qHTS assay for small molecule antagonists of the retinoid-related orphan receptor gamma (ROR-gamma) signaling pathway - cell viability counter screen (AID 720652; active = well fitted curve in the direction sought with a large enough effect in the repeat runs; an effect the other way counts as inactive or inconclusive;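 note: CHO reporter cells with doxycycline-induced ROR-gamma expression; compound exposure lasted 16 hr before ATP read; % is set by controls: 0 for no effect and ±100 for the full control effect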)
Summary of the method: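 ATP-based viability readout in the ROR-gamma reporter CHO cells after 16 hr compound exposure under doxycycline induction.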

[13] = qHTS assay for small molecule agonists of the antioxidant response element (ARE) signaling pathway measured by Nrf2-dependant transcriptional activity - cell viability counter screen (AID 720653; active = well fitted curve in the direction sought with a large enough effect in the repeat runs; an effect the other way counts as inactive or inconclusive; note: % is set by controls: 0 for no effect and ±100 for the full control effect); details: ARE-bla HepG2 viability, CellTiter-Glo ATP luminescence, 16 h; max response: active compounds read low
Summary of the method: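 Cytotoxicity counter screen: intracellular ATP quantified by CellTiter-Glo luminescence in the same ARE-bla HepG2 plates, after 16 h compound exposure and a 2 h beta-lactamase substrate step.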

[14] = qHTS Assay for Identifying Gametocytocidal Compounds (AID 743244);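 note: % is set by controls: 0 for no effect and ±100 for the full control effect; actives lower the fluorescent signal which means gametocytes are killed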; details: P. falciparum 3D7 stage III-V gametocytes, alamarBlue, 72 h; max response: active compounds read low
Summary of the method: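 Compounds are pinned into medium, gametocytes (stage III–V, 3D7, 20,000 cells/well) added, and plates held 72 h at 37 °C in 5% CO2. AlamarBlue follows for 24 h before fluorescence reading.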

[15] = qHTS assay for cell viability of HEK293 cells (AID 743288); details: ATP luminescence (CellTiter-Glo), 18 h; max response: active compounds read low; note: % is set by controls: 0 for no effect and ±100 for the full control effect; nearly all actives have a fitted effect of over 50% in size
Summary of the method: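 Readout is luciferase-coupled ATP content (CellTiter-Glo luminescence, 30 min room temperature) as a measure of metabolically competent cells. Parental HEK293 cells were plated 5 h or more before compound addition, then treated 18 h at 37 C.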

[16] = qHTS assay for cell viability of the p53RE-bla HCT-116 cell line (AID 743292); note: % is set by controls: 0 for no effect and ±100 for the full control effect; nearly all actives have a fitted effect of over 55% in size
Summary of the method: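 Viability of compound-treated p53RE-bla HCT-116 cells is taken from ATP-dependent luciferase luminescence. Treatment lasts 16 h at 37 C after a 5 h settling period; detection follows 30 min at room temperature.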

[17] = P-glycoprotein substrates identified in KB-8-5-11 adenocarcinoma cell line, qHTS therapeutic library screen (AID 1346987); note: % is set by controls: 0 for no effect and ±100 for the full control effect; nearly all actives have a fitted effect of over 65% in size
Summary of the method: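 Human cervical adenocarcinoma KB-8-5-11 cells, selected in colchicine to over-express P-gp and assayed without it, were exposed for 72 h to titrated compounds. An ATP-based luminescent viability signal gave AC50.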

KB-3-1 = assay: Cytotoxic Profiling of Annotated Libraries Using Quantitative High-Throughput Screening (AID 1296008); details: Five cell lines viability, CellTiter-Glo ATP luminescence, 48-72 h; max response: active compounds read low; note: % is set by controls: 0 for no effect and ±100 for the full control effect; nearly all actives have a fitted effect of over 60% in size
Summary of the method: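 Cytotoxicity was measured as CellTiter-Glo ATP luminescence, read after 10 min at room temperature. Compound treatment of the cells lasted 48 or 72 hr at 37 degrees Celsius in a qHTS format.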

[18] = Drug repurposing screens with cells derived from glioblastoma tumor samples (AID 1345199); details: GBM patient neurospheres viability, ATP luminescence, 48 h; Potency: tumour line A; series mostly up to 45.9 µM; note: % is set by controls: 0 for no effect and ±100 for the full control effect; nearly all actives have a fitted effect of over 40% in size
Summary of the method: (§1)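 Primary testing used CD133+ neurospheres from four GBM patients, seven concentrations, 48 h exposure and ATP-based viability; confirmation added three slower-growing patient lines.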

astro = assay: as above; details: viability, ATP luminescence, 48 h; series mostly up to 45.9 µM
Summary of the method: as §1

[19] = target: Nuclear receptor subfamily 1 group I member 2 (Rattus norvegicus) (UniProt Q9R1A7); assay: qHTS assay for small molecule activators of the rat pregnane X receptor (rPXR) signaling pathway (AID 651751; call rule not given here; note: 0% is about no effect); details: rPXR reporter cells, luciferase (One-Glo), 24 h
Chain of Nuclear receptor subfamily 1 group I member 2 (Rattus norvegicus) (Q9R1A7 whole entry, looked up): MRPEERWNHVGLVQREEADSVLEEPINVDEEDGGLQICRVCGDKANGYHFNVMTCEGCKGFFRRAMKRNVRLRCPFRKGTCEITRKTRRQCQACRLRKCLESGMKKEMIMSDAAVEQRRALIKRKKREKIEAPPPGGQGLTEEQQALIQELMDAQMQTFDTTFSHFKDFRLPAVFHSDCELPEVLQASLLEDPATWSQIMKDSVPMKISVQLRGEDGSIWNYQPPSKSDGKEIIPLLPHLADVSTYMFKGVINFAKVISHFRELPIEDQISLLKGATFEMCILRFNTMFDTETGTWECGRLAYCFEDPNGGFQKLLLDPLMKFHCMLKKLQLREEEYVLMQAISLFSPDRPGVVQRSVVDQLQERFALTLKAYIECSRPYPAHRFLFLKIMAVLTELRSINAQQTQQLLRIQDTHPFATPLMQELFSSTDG

[20] = qHTS assay for small molecule activators of the human pregnane X receptor (PXR) signaling pathway (AID 720659; call rule not given here; note: 0% is about no effect)

O=Cc1ccccc1
inactive: max response [1] 10.9% | activity change % (negative = inhibition) [2] 12% | Potency [3] | Potency [4] | activation [5] -1.08% | Potency [6] | Potency [7] | outcome [8] | max response [9] -3.46% | Potency [10] | Potency [11] | outcome [12] | max response [13] -5.51% | max response [14] -4.29% | max response [15] -12% | outcome [16] | Potency [17] | max response (KB-3-1) -11.1% and 0.83% | Potency [18] | Potency (astro) | max response [19] 2.23% | outcome [20]
